The record followed here is PMC10668032, “Altered binding affinity of SIX1-Q177R correlates with enhanced WNT5A and WNT pathway effector expression in Wilms tumor”.

The full ranking holds about 33,000 sequences; the median of “e-score” is about -0.05, and the highest 2% start at about 0.38. Shown is part of a subset that was picked to be rich in the highest values.

In the experiment the target is T1, SIX1-Q177R homeodomain (human, UniProt Q15475 108-198, Q177R).
T1 sequence: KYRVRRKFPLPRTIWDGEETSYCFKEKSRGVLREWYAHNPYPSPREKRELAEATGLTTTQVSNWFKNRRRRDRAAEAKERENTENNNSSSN
The experiment in a line: universal protein binding microarray; Universal all-10-mer PBM (8x60K, AMADID 030236), 300 nM GST-tagged protein, Alexa Fluor 488 anti-GST; buffer, salt, pH and temperature not stated (as in Berger); high values mean tight binding. The conditions noted are these: protein: ivt; tags: N-terminal GST; dsDNA, one strand shown. The essentials: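 Homeodomains carrying a GST tag were produced by in vitro transcription/translation, then quantified by anti-GST western blot against a recombinant GST standard curve. Duplicate applications at 300 nM final concentration were made to universal 'all 10-mer' protein binding microarrays in 8×60K format. The Universal PBM Analysis Suite was used to express binding as 8-mer E-scores.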
AAGTGTCC: the binding signal came to 0.332 ± 0.00652 E-score. Regarding ACCCTAGG, the binding signal turned out to be 0.1523 ± 0.00136 E-score. The result for ACAGAGTG reads 0.184 ± 0.0479 E-score; that for ACTGACAA, 0.153 ± 0.0151 E-score.

Regarding ATTTGACA, the binding signal was determined as 0.216 ± 0.00896 E-score.

For AACTACAC, the binding signal is 0.445 ± 0.0094 E-score. On to CACCGAGA, for which the binding signal turned out to be 0.276 ± 0.0313 E-score. Regarding CTAGCACC, the binding signal was found to be 0.203 ± 0.0347 E-score.

For ACGTACAC, the binding signal was 0.436 ± 0.00504 E-score. For CGACGCGA the value was 0.151 ± 0.0242 E-score; for CATTACTC, 0.173 ± 0.0527 E-score; for AGGTGCAC, 0.264 ± 0.00684 E-score. For ACCTAGGT the value was 0.157 ± 0.0301 E-score; for GGAGTAAC, 0.157 ± 0.0575 E-score; for ATACCCAG, 0.274 ± 0.0157 E-score. For ACGCGGTG the value was 0.334 ± 0.012 E-score; for GGGGTTAC, 0.261 ± 0.0216 E-score; for GGGGCGTA, 0.159 ± 0.0113 E-score.

With ACTCGGAC, the binding signal was 0.179 ± 0.0406 E-score. For ACTCCAGG the value was 0.228 ± 0.00384 E-score; for GCTACCCC, 0.23 ± 0.0172 E-score; for CGAAACCC, 0.16 ± 0.0514 E-score.

CACCTGTA: the binding signal turned out to be 0.232 ± 0.0126 E-score. AACGGACA: the binding signal came to 0.278 ± 0.00733 E-score. In the case of ATCCCCCA, the binding signal was 0.24 ± 0.0099 E-score. As for AGGTATCG, the binding signal worked out at 0.33 ± 0.00862 E-score. As to GCCCACAC, the binding signal came to 0.255 ± 0.0252 E-score. For ACTACCCG the value was 0.204 ± 0.0121 E-score; for ACTCCTGA, 0.206 ± 0.00412 E-score; for AAATACAC, 0.403 ± 0.0413 E-score. The result for AACACTCA reads 0.3999 ± 0.00301 E-score; that for AACACCGC, 0.47579 ± 0.000382 E-score. For the sequence AAAGGGTG, the binding signal was 0.317 ± 0.00321 E-score. Turning to GAGTACTC, the binding signal turned out to be 0.1739 ± 0.000948 E-score. With CCCTAGTC, the binding signal is 0.167 ± 0.0143 E-score. For ATACACTG the value was 0.392 ± 0.00512 E-score.

With AAGTACAC, the binding signal stood at 0.425 ± 0.0204 E-score.

Regarding AAGCACAC, the binding signal is 0.276 ± 0.0054 E-score. For CACCCAAC the value was 0.301 ± 0.0371 E-score; for CGTATCAC, 0.162 ± 0.023 E-score. The result for CCCCCTTC reads 0.2098 ± 0.000417 E-score. On to ACTCCGCG, for which the binding signal was 0.22 ± 0.00707 E-score.

As to CACTCGAC, the binding signal stood at 0.211 ± 0.00795 E-score. Consider AGTGTGAC, for which the binding signal was determined as 0.359 ± 0.00684 E-score.

Consider TCGTTACA, for which the binding signal amounted to 0.278 ± 0.00887 E-score.

AATATACA: the binding signal was 0.18 ± 0.0323 E-score. For ACACTTTG the value was 0.31 ± 0.0292 E-score; for CACTTCAC, 0.154 ± 0.0408 E-score; for ATAACACG, 0.402 ± 0.0181 E-score.

Turning to GGTGTGTA, the binding signal is 0.411 ± 0.0106 E-score.

On to CACCCAGG, for which the binding signal is 0.284 ± 0.0239 E-score. For AACACCTC the value was 0.456 ± 0.0111 E-score. For AAGTGTTC the value was 0.285 ± 0.0294 E-score; for ACACTTTC, 0.354 ± 0.0256 E-score. The result for CACGCAGG reads 0.264 ± 0.016 E-score; that for GATCCCGC, 0.185 ± 0.0357 E-score.

In the case of GGGTTTCA, the binding signal was 0.15 ± 0.00187 E-score. For the sequence AAGGAGTA, the binding signal stood at 0.158 ± 0.0662 E-score. For ACCGACAC the value was 0.425 ± 0.0144 E-score. For GTGTCTTA the value was 0.3629 ± 0.00242 E-score; for TAATCACA, 0.213 ± 0.0222 E-score; for GGAGCACC, 0.268 ± 0.0396 E-score. The result for ATAGTGTG reads 0.188 ± 0.00817 E-score; that for AGGTGGTG, 0.287 ± 0.0143 E-score.

Turning to CACCACTG, the binding signal was 0.342 ± 0.00325 E-score. The result for CACCGATG reads 0.32 ± 0.0273 E-score; that for ACCGAACA, 0.196 ± 0.0386 E-score; that for CACGACAC, 0.448 ± 0.0167 E-score. The result for ACACTACC reads 0.421 ± 0.00623 E-score; that for TGTGTGAA, 0.187 ± 0.0245 E-score.

As to ACACCAAA, the binding signal amounted to 0.4659 ± 0.00317 E-score. The result for GCCAACAC reads 0.3693 ± 0.00257 E-score; that for CACTCCGC, 0.256 ± 0.00576 E-score.

GGGACACA: the binding signal was 0.232 ± 0.0537 E-score. CTGTGTCA: the binding signal was 0.256 ± 0.066 E-score.

In the case of CTGCACAC, the binding signal was found to be 0.247 ± 0.0168 E-score. For ACGCCTCA, the binding signal was determined as 0.165 ± 0.0291 E-score.

In the case of CCCCTAGC, the binding signal worked out at 0.177 ± 0.00211 E-score. TACCGACA: the binding signal was 0.166 ± 0.00446 E-score. As for GGAGTAAA, the binding signal was determined as 0.222 ± 0.0733 E-score. For CCCACACC the value was 0.39 ± 0.0401 E-score.

As to CCGAACCC, the binding signal was found to be 0.186 ± 0.0116 E-score. On to AACCCACA, for which the binding signal was 0.157 ± 0.00573 E-score. The result for ATCACACC reads 0.442 ± 0.00795 E-score; that for GAGTGTTA, 0.407 ± 0.0179 E-score; that for AGGCGTAC, 0.221 ± 0.0327 E-score.
